M1 PAM: positive allosteric modulators of human M1 muscarinic receptor; P11229; CHO-K1 hM1, Fluo-8 calcium fluorescence, ACh EC20; 0% = ACh EC20, 100% = maximal ACh; activation, % at 3 µM; 360,000 compounds, 0.088% hits; AID 588819; in the data active = activation above about 19%, passing the limit was not always enough
Target sequence (P11229 whole entry, looked up): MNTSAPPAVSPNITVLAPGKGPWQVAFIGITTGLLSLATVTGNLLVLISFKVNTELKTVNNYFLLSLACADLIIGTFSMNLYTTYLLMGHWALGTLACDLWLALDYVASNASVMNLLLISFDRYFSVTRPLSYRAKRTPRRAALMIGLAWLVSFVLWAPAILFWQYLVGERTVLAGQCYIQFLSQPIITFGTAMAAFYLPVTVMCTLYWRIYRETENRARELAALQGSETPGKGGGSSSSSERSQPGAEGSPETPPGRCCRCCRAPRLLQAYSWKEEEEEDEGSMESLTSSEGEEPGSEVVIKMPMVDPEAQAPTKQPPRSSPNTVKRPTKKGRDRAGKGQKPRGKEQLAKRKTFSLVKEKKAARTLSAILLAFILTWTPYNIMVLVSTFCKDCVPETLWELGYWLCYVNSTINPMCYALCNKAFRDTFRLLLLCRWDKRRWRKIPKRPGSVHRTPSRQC
CHRM1 antagonist: antagonists of human M1 muscarinic receptor | P11229 | CHO-K1 hM1, Fluo-8 calcium fluorescence, ACh EC80 antagonist | inhibition, % at 3 µM | 360,000 compounds, 1.3% hits | AID 588852;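 active = percent inhibition above its own plate's cutoff, namely the mean of that plate's compound wells plus 3 SD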;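 note: peak over basal fluorescence ratio during 140 s after agonist addition; 0% = ACh EC80 plus DMSO and 100% = DMSO alone without agonist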
CHO-K1 Ca ag: nonselective activator or artifact in parental CHO-K1 cells; activation, % at 3 µM; Fluo-8 calcium fluorescence; scaled to maximal ATP response, vehicle zero; AID 602248; 360,000 compounds, 0.48% hits; in the data active = activation above about 15%;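 note: untransfected CHO-K1 host cells lacking M1 receptor as counterscreen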
CHRM1 agonist: activates human CHRM1 receptor; P11229; CHO-K1 hM1, Fluo-8 calcium fluorescence, agonist mode; 0% DMSO, 100% acetylcholine EC100; activation, % at 3 µM; 360,000 compounds, 0.33% hits; AID 588814;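 active = activation above the run's mean compound activation plus 3 SD, cut at about 16% in these data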;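 note: peak over basal fluorescence ratio within a 140 s kinetic read after compound addition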
CHO-K1 Ca antag: counter-screen for M1 antagonists: effect in parental CHO-K1 cells | 360,000 compounds, 0.6% hits | inhibition, % at 3 µM | ATP-induced calcium, Fluo-8 fluorescence | AID 602250;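 active = inhibition above a per-plate cutoff, the plate's mean sample inhibition plus 3 SD, cut at about 24% in these data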;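 note: 0% = DMSO plus EC80 ATP and 100% = DMSO alone without ATP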
M1 PAM parental: M1 PAM counterscreen hit in parental CHO-K1 cells; 360,000 compounds, 0.02% hits; activation, % at 3 µM; AID 602247; ATP EC20, Fluo-8 calcium fluorescence; 0% at ATP EC20, 100% at ATP max;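 active = activation above the run cutoff, the mean activation of all test compounds plus 3 SD, cut at about 40% in these data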;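 note: peak over basal fluorescence ratio in a 140 s read after ATP addition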
An asterisk follows results filed as active; nt = not tested or not shown. The list is not random: actives were taken first. Their share in the collection is about 2.3%.

SMILES | M1 PAM | CHRM1 antagonist | CHO-K1 Ca ag | CHRM1 agonist | CHO-K1 Ca antag | M1 PAM parental
CCCCN([C@H](CO)C(C)C)S(=O)(=O)c1ccccc1Br | 11.8 | -14.8 | -0.3 | -9.3 | -14.7 | 17.6
C=CCc1cc(Cl)ccc1OCCCNCCO | -2.0 | -1.8 | 2.0 | -11.6 | 2.7 | 4.3
Cc1ccc(NC(=O)CN(C)C(=O)COC(=O)c2ccc(Cl)cc2O)cc1 | 8.3 | -8.4 | 0.6 | -0.7 | -14.4 | 10.7
O=C(Nc1ccc(Cl)cc1)c1cc2c(cc1O)[nH]c1ccccc12 | -5.7 | 25.4 | 15.9* | 3.2 | 28.8* | -15.1
OC[C@@H]1CN(Cc2ccc(F)cc2)C[C@H](n2cnc3c(N4CCCC4)ncnc32)O1 | 10.2 | -17.9 | 0.9 | 2.5 | -4.5 | 1.2
Cc1ccccc1NC(=O)CC(=O)Nc1ccccc1C | 0.5 | 1.9 | 1.0 | -3.1 | -7.6 | 7.4
Clc1ccc2c(c1)C(N1CCNCC1)Cc1ccccc1S2 (configuration not stated) | -25.1 | 86.6* | 1.6 | -4.2 | -1.3 | 12.4
COc1ccc(S(=O)(=O)N2CCC(C(=O)NCCC(=O)NCc3cccnc3)CC2)cc1 | 10.1 | -7.8 | -0.2 | 1.8 | 13.5 | -9.1
N#Cc1ccc(CN2CCN(C(=O)CNC(=O)Cc3cccc4ccccc34)CC2)cc1 | -8.9 | 2.2 | 8.9 | 23.1* | -5.7 | 6.0
Cc1ccccc1Cn1c(C)nc2ccccc21 | -16.6 | 39.1* | 10.0 | 0.1 | 28.6* | -24.3
COc1ccccc1/C=N/OCc1cc(C(C)=O)ccc1OC | 6.3 | -10.7 | 1.5 | -6.5 | -16.5 | 8.2
CN(C)N1C(N)=C(C#N)C(c2cccs2)C2=C1CCCC2=O (configuration not stated) | 1.6 | 0.3 | 0.3 | -4.7 | -6.6 | 12.2
O=C(Nc1nc(-c2cc(F)ccc2F)cs1)c1cccc(N2C(=O)CCC2=O)c1 | -6.9 | 12.8 | 3.9 | -4.0 | 31.9* | -21.9
COC(=O)CC1=C(C(=O)OC)[C@@H](c2ccccc2[N+](=O)[O-])C(C#N)=C(N)O1 | 19.6 | -19.4 | 1.4 | -2.6 | -7.4 | 22.0
COC(=O)Cn1c(=NC(=O)C(C)C)sc2c(C)cc(C)cc21 | -9.2 | 18.9 | 0.6 | -2.2 | 29.9* | -5.7
CC(CNC(=O)c1cc(COc2ccc3ncccc3c2)on1)c1ccccc1 (configuration not stated) | -14.3 | 43.2* | 17.2* | 2.4 | 17.6 | -6.0
CCOC(=O)CSc1ccc2nnc(-c3cccnc3)n2n1 | 4.1 | -5.6 | 0.1 | -0.7 | -1.6 | 4.7
CCOC(=O)C1=C(COC(=O)CNC(=O)c2ccc(Cl)cc2Cl)NC(=O)NC1C (configuration not stated) | 5.0 | -5.2 | 2.2 | -0.8 | -14.7 | 9.5
O=C(NCC1CCCO1)C1CCN(C2CCN(CCCC3CCCC3)CC2)CC1 (configuration not stated) | 9.4 | -3.0 | 0.1 | -10.6 | 3.6 | 7.4
COC(=O)[C@]12CCCCC=C1N(Cc1cccc3ccccc13)C(=O)[C@H](CC(=O)NCc1ccc(C)o1)C2 | nt | nt | 2.0 | nt | -11.9 | 22.7
COc1ccccc1S(=O)(=O)N(C)C[C@@H]1Oc2cc(C#CCC(C)C)ccc2S(=O)(=O)N([C@H](C)CO)C[C@@H]1C | 1.5 | -3.4 | 0.0 | -2.5 | 33.7* | -11.3
Cc1ccsc1C(=O)Nc1ccc(S(=O)(=O)N2CCOCC2)cc1 | 9.0 | -9.6 | 2.7 | -2.1 | -10.5 | 2.3
CC(C)Cc1ccc(C(=O)NCCOc2ccccc2)o1 | -4.9 | 7.6 | -0.8 | -4.0 | -11.3 | -5.3
Cc1ccccc1CSc1nnc(-c2ccncc2)o1 | -11.8 | 10.6 | 24.2* | -6.2 | 2.6 | 2.3
Cc1nonc1NC(=O)CSc1nc2ccc(Cl)cc2[nH]1 | 3.4 | -6.8 | 11.6 | 1.1 | 34.1* | -3.0
SMILES | M1 PAM | CHRM1 antagonist | CHO-K1 Ca ag | CHRM1 agonist | CHO-K1 Ca antag | M1 PAM parental
Cc1ccc(S(=O)(=O)CC(=O)c2cc(C)c(O)c(C)c2)cc1 | 6.6 | -6.7 | 1.9 | -2.4 | -1.8 | 16.8
Cc1cccc(C)c1Cn1c(C)c(C(=O)NCc2ccc([N+](=O)[O-])cc2)sc1=O | -14.4 | 17.1 | 10.6 | 8.7 | -2.4 | 26.5
O=C(C1CC(c2ccc(F)cc2)=NO1)N1CCN(c2ccccc2)CC1 (configuration not stated) | -8.6 | 47.2* | 0.0 | -2.6 | 12.0 | -7.4
Cn1c(CCN2CCOCC2)nc2cc(NC(=O)COc3ccccc3)ccc21 | 4.6 | 11.0 | 0.1 | -5.2 | 25.7* | -2.0
Cc1ccc(S(=O)(=O)NCCCNc2ccc([N+](=O)[O-])cc2)cc1 | -13.3 | 16.1 | 20.6* | -4.9 | 18.0 | -0.6
COC(=O)C1CCN(C(=O)COC(=O)c2cc(-c3cccs3)nn2-c2ccccc2)CC1 | -15.2 | 16.0 | 0.6 | -7.8 | 0.9 | -21.7
C[C@H](c1ccccc1)N1C[C@H](COCc2ccccc2)Oc2cc(N3CCC[C@H]3C(N)=O)ccc2S1(=O)=O | nt | nt | 3.4 | nt | -1.7 | 5.3
C[C@H](CO)N1C[C@H](C)[C@@H](CN(C)Cc2ccc(C(=O)Nc3ccccc3N)cc2)Oc2c(NC(=O)C3CCCCC3)cccc2C1=O | -2.2 | 0.6 | -0.3 | -10.3 | -16.5 | 11.9
CCc1c(C(=O)NC(C)C2CCCO2)csc1C (configuration not stated) | 12.9 | -15.6 | 1.2 | -1.6 | -11.2 | 14.5
Cc1cc(C)c2c(n1)nn1c(N3CCN(c4ccccc4)CC3)cc(C)nc21 | -5.8 | 18.6 | -0.7 | -5.7 | 33.2* | -9.6
COC(=O)CCCCCCCCCC[N+]1(C)CCCCC1 | -27.0 | 63.5* | -0.4 | -14.1 | -2.8 | 16.2
Nc1nonc1-n1nnc(C(=O)N/N=C/c2cccnc2)c1CSc1ccccc1 | -7.7 | -4.1 | 6.7 | -0.1 | 5.6 | -3.4
Cc1ccc(CN(C)C(=O)c2ccccc2NC(=O)c2ccccc2)o1 | 20.6 | -13.0 | 0.0 | 3.4 | 6.7 | -18.9
Clc1cccc2c1Sc1ccccc1CC2N1CCNCC1 (configuration not stated) | -26.1 | 87.9* | 5.8 | -9.3 | 6.0 | 15.2
CCN1CCN(C2CCCCC2NS(=O)(=O)c2ccccc2)CC1 (configuration not stated) | -15.1 | 34.1* | 0.1 | -5.2 | -3.5 | -5.6
O=C(NCC1COc2ccccc2O1)C1CCCN(S(=O)(=O)c2cccc3nsnc23)C1 (configuration not stated) | 4.7 | -3.8 | 3.8 | -1.5 | -8.9 | 10.6
O=C(COC(=O)C1CC1)NC(=O)c1ccccc1 | 9.4 | -4.6 | 0.1 | -3.2 | -9.8 | 13.4
O=c1c(C(c2ccc(O)cc2)c2c(O)nc3n(c2=O)CCS3)c(O)nc2n1CCS2 | 15.5 | -8.6 | -0.3 | 1.4 | 24.5* | -7.9
Cn1nc(C(=O)Nc2ccc3c(c2)OCO3)c2ccccc2c1=O | 26.6* | -27.9 | 0.2 | 1.6 | -10.3 | 5.1
c1ccc(-c2ccccc2OCCOCCN2CCCCC2)cc1 | -13.8 | 18.8 | 1.3 | -8.5 | -5.8 | 15.8
CC(C)C(=O)Nc1nnc(NC(=S)Nc2ccccc2)s1 | 9.1 | -2.9 | 19.2* | -6.9 | -1.9 | 9.5
